Test [1] has as its target human Phosphodiesterase 4A1 (PDE4A1), PDE4A (gene 5141) (UniProt P27815). The test can be described thus: NVS_ENZ_hPDE4A1: NovaScreen (NVS) Enzymatic Assay for human Phosphodiesterase 4A1 (PDE4A1) (AID 2283191). The gist of the method: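 Cell-free recombinant human PDE4A1 with fluorescent substrate; product separated by electrophoretic mobility shift, 1 h. Screened at 25 uM, then up to 50 uM in concentration-response; loss of signal fitted against DMSO.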

The target in test [2] is human Phosphodiesterase 5 (PDE5), PDE5A (gene 8654) (UniProt O76074). The test can be described thus: NVS_ENZ_hPDE5: NovaScreen (NVS) Enzymatic Assay for human Phosphodiesterase 5 (PDE5) (AID 2283194). The method in brief: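 Recombinant human PDE5 with specific substrate, read 1 h after dosing by fluorescence with electrophoretic mobility-shift separation of substrate and product. Initial single-concentration duplicate screen at 25 uM, actives followed in concentration series; loss of activity versus DMSO.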

Test [3] addresses human Protein Phosphatase, Mg2+/Mn2+ Dependent 1A (PPM1A), PPM1A (gene 5494) (UniProt P35813). The test can be described thus: NVS_ENZ_hPPM1A: NovaScreen (NVS) Enzymatic Assay for human Protein Phosphatase, Mg2+/Mn2+ Dependent 1A (PPM1A) (AID 2283198). The method in brief:
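Cell-free recombinant PPM1A phosphatase assay with fluorescent substrate, read 1 h after dosing by electrophoretic mobility shift. Chemicals screened in duplicate at 25 uM, then in concentration-response up to 50 uM; loss of activity versus DMSO.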

The target of test [4] is human Matrix Metalloproteinase-9 (MMP9), MMP9 (gene 4318) (UniProt P14780). The test can be described thus: NVS_ENZ_hMMP9: NovaScreen (NVS) Enzymatic Assay for human Matrix Metalloproteinase-9 (MMP9) (AID 2283190).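 Further: cell-free recombinant MMP9 protease activity read by fluorescent substrate signal; active means inhibition seen as loss of fluorescence signal versus DMSO.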 The gist of the method: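 Cell-free recombinant MMP9 enzyme activity measured by fluorescence intensity 1 h after dosing. Primary screen in duplicate at 25 uM, actives followed in concentration series; loss of signal relative to DMSO.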
human Matrix Metalloproteinase-9 (MMP9), MMP9 (gene 4318), sequence (P14780 whole entry, looked up): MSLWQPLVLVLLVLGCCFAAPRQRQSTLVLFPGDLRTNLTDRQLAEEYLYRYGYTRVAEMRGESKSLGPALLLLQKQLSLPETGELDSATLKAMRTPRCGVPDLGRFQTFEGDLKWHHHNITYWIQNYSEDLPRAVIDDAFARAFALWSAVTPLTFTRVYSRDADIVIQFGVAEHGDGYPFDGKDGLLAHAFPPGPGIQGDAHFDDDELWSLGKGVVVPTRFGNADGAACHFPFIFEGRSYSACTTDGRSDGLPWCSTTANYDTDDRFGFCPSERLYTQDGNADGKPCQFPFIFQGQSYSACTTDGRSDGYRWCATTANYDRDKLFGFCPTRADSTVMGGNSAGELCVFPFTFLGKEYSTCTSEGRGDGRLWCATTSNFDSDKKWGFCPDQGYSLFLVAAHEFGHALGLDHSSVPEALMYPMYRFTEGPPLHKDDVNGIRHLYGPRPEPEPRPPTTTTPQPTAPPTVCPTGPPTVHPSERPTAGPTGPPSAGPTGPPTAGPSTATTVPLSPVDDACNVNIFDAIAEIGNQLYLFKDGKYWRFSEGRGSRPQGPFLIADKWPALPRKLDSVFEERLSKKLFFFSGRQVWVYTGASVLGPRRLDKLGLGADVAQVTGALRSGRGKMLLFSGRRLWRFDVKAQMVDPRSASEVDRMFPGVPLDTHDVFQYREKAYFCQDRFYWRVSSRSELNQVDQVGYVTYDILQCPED

Test [5] deals with human Protein Tyrosine Phosphatase Non-receptor Type 9 (PTPN9), PTPN9 (gene 5780) (UniProt P43378). The test is described as follows: NVS_ENZ_hPTPN9: NovaScreen (NVS) Enzymatic Assay for human Protein Tyrosine Phosphatase Non-receptor Type 9 (PTPN9) (AID 2283209). The method in brief:
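Sf9-expressed enzyme in a cell-free assay, fluorescence read 1.33 h after dosing with mobility-shift separation of substrate and product. Tested at 25 uM in duplicate, then up to 50 uM; signal loss versus DMSO.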

Test [6] concerns the target human Phosphodiesterase 10 (PDE10), PDE10A (gene 10846) (UniProt Q9Y233). The test can be described thus: NVS_ENZ_hPDE10: NovaScreen (NVS) Enzymatic Assay for human Phosphodiesterase 10 (PDE10) (AID 2283195). The gist of the method: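 Recombinant human PDE10 with fluorescent substrate, 1 h, product separated by electrophoretic mobility shift. Loss of enzyme activity fitted against DMSO; initial screen 25 uM in duplicate, actives run to 50 uM maximum.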

For test [7], the target named is cAMP-dependent protein kinase catalytic subunit alpha (Homo sapiens) (UniProt P17612). The test can be described thus: NVS_ENZ_hPKA: NovaScreen (NVS) Enzymatic Assay for human Protein Kinase A (PKA) (AID 2283192). The gist of the method:
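Recombinant human PKA with specific fluorescent substrate, product separated by electrophoretic mobility shift, read 1 h after dosing. Primary screen at 25 uM in duplicate; actives then run in concentration-response up to 50 uM, activity relative to DMSO.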

The target in test [8] is Tyrosine-protein phosphatase non-receptor type 13 (Homo sapiens) (UniProt Q12923). The test can be described thus: NVS_ENZ_hPTPN13: NovaScreen (NVS) Enzymatic Assay for human Protein Tyrosine Phosphatase Non-receptor Type 13 (PTPN13) (AID 2283205). The gist of the method:
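Cell-free assay of recombinant human PTPN13 with a fluorescent substrate, product separated by electrophoretic mobility shift and read 0.5 h after dosing. Primary screen at 25 uM in duplicate, then concentration-response up to 50 uM. Loss of signal fitted against DMSO.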

For test [9], the target named is human Mitogen- and Stress-activated Protein Kinase-1 (Msk1), RPS6KA5 (gene 9252) (UniProt O75582). The test can be described thus: NVS_ENZ_hMsk1: NovaScreen (NVS) Enzymatic Assay for human Mitogen- and Stress-activated Protein Kinase-1 (Msk1) (AID 2283187). The gist of the method:
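Recombinant kinase with fluorescent substrate; product separated by electrophoretic mobility shift, read 1 h after dosing. Screened in duplicate at 25 uM; hits (e.g. ≥30% inhibition) tested in concentration–response up to 50 uM. DMSO baseline.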

The target of test [10] is Serine/threonine-protein phosphatase PP1-alpha catalytic subunit (Homo sapiens) (UniProt P62136). The test can be described thus: NVS_ENZ_hPPP1CA: NovaScreen (NVS) Enzymatic Assay for human Protein Phosphatase 1 Aatalytic subunit Alpha (PPP1CA) (AID 2283200). The method in brief:
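Recombinant enzyme activity read by fluorescence with electrophoretic mobility shift separating substrate from product, 1.33 h after dosing; loss of signal vs DMSO baseline. Primary screen in duplicate at 25 uM; actives retested in concentration-response up to 50 uM.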

The target of test [11] is human Protein Tyrosine Phosphatase Non-receptor Type 1 (PTPN1), PTPN1 (gene 5770) (UniProt P18031). The test can be described thus: NVS_ENZ_hPTPN1: NovaScreen (NVS) Enzymatic Assay for human Protein Tyrosine Phosphatase Non-receptor Type 1 (PTPN1) (AID 2283201). The gist of the method:
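Cell-free fluorogenic-substrate activity assay on recombinant enzyme, read 1.33 h after dosing by fluorescence and electrophoretic mobility shift; loss of signal vs DMSO baseline. Primary screen in duplicate at 25 uM, hits then run in concentration-response up to 50 uM.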

For test [12], the target named is Tyrosine-protein phosphatase non-receptor type 12 (Homo sapiens) (UniProt Q05209). The test can be described thus: NVS_ENZ_hPTPN12: NovaScreen (NVS) Enzymatic Assay for human Protein Tyrosine Phosphatase Non-receptor Type 12 (PTPN12) (AID 2283204). The method in brief: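 Single-concentration duplicates (25 uM) preceded singleton concentration-response up to 50 uM for chemicals passing threshold. Cell-free recombinant PTPN12 activity was read 1.33 h after dosing via fluorescence after mobility-shift separation; loss of signal versus DMSO.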
Tyrosine-protein phosphatase non-receptor type 12 (Homo sapiens), sequence (Q05209 whole entry, looked up): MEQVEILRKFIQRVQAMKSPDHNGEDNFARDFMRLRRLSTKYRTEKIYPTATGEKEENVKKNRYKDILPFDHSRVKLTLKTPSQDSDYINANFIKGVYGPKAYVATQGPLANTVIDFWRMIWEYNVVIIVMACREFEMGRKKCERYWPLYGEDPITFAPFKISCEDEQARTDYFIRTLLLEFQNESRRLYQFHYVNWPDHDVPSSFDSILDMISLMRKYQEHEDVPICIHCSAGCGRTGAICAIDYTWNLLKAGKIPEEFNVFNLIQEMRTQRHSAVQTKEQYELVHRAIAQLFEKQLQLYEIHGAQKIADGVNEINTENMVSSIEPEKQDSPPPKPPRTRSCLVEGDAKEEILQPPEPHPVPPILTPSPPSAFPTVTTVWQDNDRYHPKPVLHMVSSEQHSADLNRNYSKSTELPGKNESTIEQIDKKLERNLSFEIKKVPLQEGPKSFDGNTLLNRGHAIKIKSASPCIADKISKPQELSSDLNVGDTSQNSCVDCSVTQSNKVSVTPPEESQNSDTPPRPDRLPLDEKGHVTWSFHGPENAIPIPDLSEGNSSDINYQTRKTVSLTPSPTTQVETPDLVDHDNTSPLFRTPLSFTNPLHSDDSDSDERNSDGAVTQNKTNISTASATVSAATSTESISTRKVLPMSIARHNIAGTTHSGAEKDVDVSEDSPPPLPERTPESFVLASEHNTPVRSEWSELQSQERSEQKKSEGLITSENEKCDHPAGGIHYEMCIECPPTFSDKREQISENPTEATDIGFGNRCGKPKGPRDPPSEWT

Test [13] concerns the target human Protein Tyrosine Phosphatase Non-receptor Type 4 (PTPN4), PTPN4 (gene 5775) (UniProt P29074). The test can be described thus: NVS_ENZ_hPTPN4: NovaScreen (NVS) Enzymatic Assay for human Protein Tyrosine Phosphatase Non-receptor Type 4 (PTPN4) (AID 2283208). The gist of the method: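 Cell-free assay of PTPN4 expressed in Sf9 cells, using a fluorescent substrate with product separated by mobility shift; read 1.33 h after dosing. Single-point screen at 25 uM, then concentration-response up to 50 uM. Loss of signal relative to DMSO.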

In test [14] the target is human Protein Tyrosine Phosphatase Receptor Type B (PTPRB), PTPRB (gene 5787) (UniProt P23467). The test is described as follows: NVS_ENZ_hPTPRB: NovaScreen (NVS) Enzymatic Assay for human Protein Tyrosine Phosphatase Receptor Type B (PTPRB) (AID 2283211). The method in brief: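 Recombinant human PTPRB with a fluorescent substrate, product separated by electrophoretic mobility shift; read 1 h after dosing. Primary screen in duplicate at 25 uM; actives then retested in concentration series; loss of signal versus DMSO.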

The target in test [15] is human Protein Tyrosine Phosphatase Non-receptor Type 6 (PTPN6), PTPN6 (gene 5777) (UniProt P29350). The test is described as follows: NVS_ENZ_hPTPN6: NovaScreen (NVS) Enzymatic Assay for human Protein Tyrosine Phosphatase Non-receptor Type 6 (PTPN6) (AID 2283210). The gist of the method:
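Cell-free assay with recombinant PTPN6 expressed in SF9 cells, fluorescent substrate, product separated from substrate by electrophoretic mobility shift; read 1.33 hours after dosing. Primary screen in duplicate at 25 uM, actives retested in concentration series; DMSO baseline.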

In test [16] the target is human Phosphoinositide 3-kinase alpha (PI3Ka), PIK3CA (gene 5290) (UniProt P42336). The test is described as follows: NVS_ENZ_hPI3Ka: NovaScreen (NVS) Enzymatic Assay for human Phosphoinositide 3-kinase alpha (PI3Ka) (AID 2283196). The method in brief: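 Recombinant human PI3Kα with fluorescent substrate, 1 h, product separated by electrophoretic mobility shift; 25 uM duplicate screen, hits (e.g., 30% inhibition) retested singly up to 50 uM; loss of signal vs DMSO.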

Inconclusive results are not listed. The source made the active and inactive calls. How the source made its calls: active means hit-call score of the fitted dose curve at least 0.9, where 1 is the maximum; inconclusive means response in the unintended direction; inactive means score below 0.9.

human Phosphodiesterase 4A1 (PDE4A1), PDE4A (gene 5141), sequence (P27815 whole entry, looked up): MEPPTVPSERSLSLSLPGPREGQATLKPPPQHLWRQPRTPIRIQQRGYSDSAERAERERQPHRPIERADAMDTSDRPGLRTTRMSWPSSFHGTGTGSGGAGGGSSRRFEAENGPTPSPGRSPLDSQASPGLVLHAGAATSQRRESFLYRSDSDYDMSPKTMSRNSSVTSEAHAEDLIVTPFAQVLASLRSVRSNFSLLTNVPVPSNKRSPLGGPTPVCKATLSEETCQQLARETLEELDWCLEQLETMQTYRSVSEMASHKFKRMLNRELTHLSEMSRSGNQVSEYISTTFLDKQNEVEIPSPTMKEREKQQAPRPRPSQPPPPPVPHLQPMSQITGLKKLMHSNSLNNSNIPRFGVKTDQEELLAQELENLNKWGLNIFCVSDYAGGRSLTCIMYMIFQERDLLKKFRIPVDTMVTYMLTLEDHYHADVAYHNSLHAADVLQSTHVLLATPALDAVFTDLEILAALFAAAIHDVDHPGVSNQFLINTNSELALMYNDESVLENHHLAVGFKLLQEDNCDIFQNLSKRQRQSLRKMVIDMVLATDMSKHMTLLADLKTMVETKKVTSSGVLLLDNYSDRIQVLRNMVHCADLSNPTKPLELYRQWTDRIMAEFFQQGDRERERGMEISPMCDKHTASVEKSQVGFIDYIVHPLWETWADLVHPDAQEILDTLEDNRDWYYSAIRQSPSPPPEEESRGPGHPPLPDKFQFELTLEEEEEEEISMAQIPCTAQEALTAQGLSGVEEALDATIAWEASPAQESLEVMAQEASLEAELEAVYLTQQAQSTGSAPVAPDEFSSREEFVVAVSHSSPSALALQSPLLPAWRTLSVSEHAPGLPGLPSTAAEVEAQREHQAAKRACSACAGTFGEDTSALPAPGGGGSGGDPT
human Phosphodiesterase 10 (PDE10), PDE10A (gene 10846), sequence (Q9Y233 whole entry, looked up): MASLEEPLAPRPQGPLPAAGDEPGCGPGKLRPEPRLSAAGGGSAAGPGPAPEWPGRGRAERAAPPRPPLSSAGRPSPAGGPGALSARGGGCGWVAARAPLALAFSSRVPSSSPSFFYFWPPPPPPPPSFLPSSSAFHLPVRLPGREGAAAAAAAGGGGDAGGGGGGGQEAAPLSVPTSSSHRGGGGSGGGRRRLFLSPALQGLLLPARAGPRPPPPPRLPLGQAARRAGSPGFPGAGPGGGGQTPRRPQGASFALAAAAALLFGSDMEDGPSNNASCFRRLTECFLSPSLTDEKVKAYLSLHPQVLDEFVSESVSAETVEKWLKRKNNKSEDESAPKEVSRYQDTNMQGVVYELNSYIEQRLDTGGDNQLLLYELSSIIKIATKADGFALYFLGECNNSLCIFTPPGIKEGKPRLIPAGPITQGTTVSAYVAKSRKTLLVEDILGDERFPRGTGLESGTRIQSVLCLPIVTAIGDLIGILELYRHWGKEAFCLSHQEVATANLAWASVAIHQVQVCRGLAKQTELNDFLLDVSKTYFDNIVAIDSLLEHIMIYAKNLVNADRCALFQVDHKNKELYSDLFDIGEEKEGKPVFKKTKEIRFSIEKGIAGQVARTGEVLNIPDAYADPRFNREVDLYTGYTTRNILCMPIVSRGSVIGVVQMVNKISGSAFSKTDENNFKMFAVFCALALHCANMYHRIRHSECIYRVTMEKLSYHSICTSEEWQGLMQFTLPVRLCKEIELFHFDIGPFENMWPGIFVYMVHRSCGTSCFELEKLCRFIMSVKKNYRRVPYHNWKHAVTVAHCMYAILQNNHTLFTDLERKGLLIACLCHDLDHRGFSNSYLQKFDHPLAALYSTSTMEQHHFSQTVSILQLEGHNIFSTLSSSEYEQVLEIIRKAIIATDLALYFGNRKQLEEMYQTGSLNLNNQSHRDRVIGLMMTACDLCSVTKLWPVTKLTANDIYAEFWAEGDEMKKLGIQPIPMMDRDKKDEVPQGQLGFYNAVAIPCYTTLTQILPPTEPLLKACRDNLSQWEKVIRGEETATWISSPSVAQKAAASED
human Mitogen- and Stress-activated Protein Kinase-1 (Msk1), RPS6KA5 (gene 9252), sequence (O75582 whole entry, looked up): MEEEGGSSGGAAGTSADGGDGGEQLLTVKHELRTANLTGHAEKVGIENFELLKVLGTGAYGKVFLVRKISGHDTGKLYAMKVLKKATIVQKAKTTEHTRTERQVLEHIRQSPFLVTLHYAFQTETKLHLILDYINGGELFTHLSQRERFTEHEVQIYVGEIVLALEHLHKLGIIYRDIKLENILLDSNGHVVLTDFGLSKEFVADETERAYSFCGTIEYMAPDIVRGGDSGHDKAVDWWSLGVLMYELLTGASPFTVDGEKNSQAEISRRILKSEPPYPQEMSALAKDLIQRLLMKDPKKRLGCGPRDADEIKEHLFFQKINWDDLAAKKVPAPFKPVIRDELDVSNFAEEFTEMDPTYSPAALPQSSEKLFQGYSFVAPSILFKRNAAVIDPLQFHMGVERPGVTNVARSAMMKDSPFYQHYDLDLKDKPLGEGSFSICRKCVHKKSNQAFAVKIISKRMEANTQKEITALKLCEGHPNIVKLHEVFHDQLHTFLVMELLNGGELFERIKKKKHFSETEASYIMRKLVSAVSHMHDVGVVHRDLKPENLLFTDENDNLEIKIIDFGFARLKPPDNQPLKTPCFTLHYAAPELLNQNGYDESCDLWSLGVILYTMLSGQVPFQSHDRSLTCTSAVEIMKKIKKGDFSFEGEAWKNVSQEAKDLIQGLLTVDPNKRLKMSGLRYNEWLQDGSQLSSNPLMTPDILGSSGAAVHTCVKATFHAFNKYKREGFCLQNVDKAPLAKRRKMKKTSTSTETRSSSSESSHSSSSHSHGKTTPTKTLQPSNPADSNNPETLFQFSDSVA
human Protein Phosphatase, Mg2+/Mn2+ Dependent 1A (PPM1A), PPM1A (gene 5494), sequence (P35813 whole entry, looked up): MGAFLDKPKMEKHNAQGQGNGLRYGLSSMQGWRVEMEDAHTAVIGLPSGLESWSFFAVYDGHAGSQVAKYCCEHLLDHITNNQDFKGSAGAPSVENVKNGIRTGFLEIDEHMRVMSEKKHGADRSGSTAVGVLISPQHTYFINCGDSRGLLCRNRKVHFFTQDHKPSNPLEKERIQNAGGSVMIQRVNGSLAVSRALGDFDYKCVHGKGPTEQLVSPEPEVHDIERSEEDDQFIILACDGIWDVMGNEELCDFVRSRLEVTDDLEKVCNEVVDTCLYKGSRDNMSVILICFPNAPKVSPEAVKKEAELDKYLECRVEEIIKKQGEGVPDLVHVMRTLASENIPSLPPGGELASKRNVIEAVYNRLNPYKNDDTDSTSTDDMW
Serine/threonine-protein phosphatase PP1-alpha catalytic subunit (Homo sapiens), sequence (P62136 whole entry, looked up): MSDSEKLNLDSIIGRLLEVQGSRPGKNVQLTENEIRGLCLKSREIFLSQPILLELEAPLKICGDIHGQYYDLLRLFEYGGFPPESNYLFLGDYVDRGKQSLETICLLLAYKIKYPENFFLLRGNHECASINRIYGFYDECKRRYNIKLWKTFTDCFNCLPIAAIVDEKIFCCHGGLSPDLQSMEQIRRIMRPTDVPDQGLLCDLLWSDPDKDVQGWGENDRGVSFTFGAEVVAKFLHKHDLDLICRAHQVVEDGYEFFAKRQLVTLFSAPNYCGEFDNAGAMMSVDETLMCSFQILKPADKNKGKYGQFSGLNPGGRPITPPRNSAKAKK

On to `CC(=O)Oc1ccccc1C(=O)O`, for which the result in test [1] and in test [2] was inactive.

For `Cc1cc(NC(=O)C(=O)O)cc(C)c1Oc1ccc(O)c2c1CCC2`, the AC50 in test [2] was 8.94 µM (active). The molecule was classed as inactive in test [3].

Turning to `CC=Cc1ccc(O)c(OC)c1`, in test [2], the molecule was called inactive.

As for `NS(=O)(=O)c1cc2c(cc1Cl)NCNS2(=O)=O`, the molecule was classed as inactive in test [4] and in [5].

Consider `Cc1cccc(C)c1O`, for which the molecule was called inactive in test [2].

As for `CNCc1cc(F)ccc1Oc1ccc(Cl)c(Cl)c1`, the result in test [1] and in test [6] was inactive.

As for `CCCCc1ccc2c(n1)[C@@H](c1ccc(OC)cc1C[C@H](C)C(=O)O)[C@H](C(=O)O)[C@H]2c1ccc2c(c1)OCO2`, the call in test [4] was inactive.

Turning to `NCC1(Cc2noc(=O)[nH]2)CCCCC1`, the outcome in [6] was inactive.

Regarding `O=c1[nH]cc(F)c(=O)[nH]1`, the result in test [2] and in test [3] was inactive.

Take `CNC(=O)[C@H]1O[C@@H](n2cnc3c(NCc4cc(Cl)ccc4OCc4cc(C)no4)ncnc32)[C@H](O)[C@@H]1N`: the AC50 in [4] is 8.35 µM (active). Moreover, the molecule was called inactive in [7] and in test [2].

On to `Cc1c(C(=O)O)c(O)cc2c1C(=O)c1c(O)c([C@@H]3O[C@H](CO)[C@@H](O)[C@H](O)[C@H]3O)c(O)c(O)c1C2=O`, for which the AC50 in [4] was 4.45 µM (active). Further, the call in test [1] was inactive.

Regarding `O=C(N[C@@H](Cc1ccccc1)[C@@H](O)C(=O)N1C[C@@H](O)[C@@H](O)C1)c1cc2cc(Cl)ccc2[nH]1`, the molecule was called inactive in test [4], in test [1] and in test [2].

For the molecule `CCCc1cc(=O)[nH]c(=S)[nH]1`, the AC50 in [4] is 8.66 µM (active). In test [8], the call was inactive.

Turning to `FC(F)(F)C(F)(F)C(F)(F)C(F)(F)C(F)(F)C(F)(F)CCI`, the molecule was classed as inactive in [9], in test [7], in test [10], in test [11], in [12] and in test [13]. In addition, in test [14], the molecule was classed as inactive. Further, the AC50 in test [2] was 19.7 µM (active).

Consider `CC1=C(/C=C/C(C)=C/C=C/C(C)=C/CO)C(C)(C)CCC1`, for which the molecule was classed as inactive in test [9], in test [1] and in test [2].

In the case of `Cc1ccc(C)c(C)c1`, the result in test [2] and in [15] was inactive.

As for `Cc1nc(-c2ccc3c(c2)CCN(CCC2CCC(NC(=O)/C=C/c4ccc(F)cc4)CC2)CC3)no1` (stereo unspecified), the molecule was called inactive in test [2], in [16] and in [12]. Moreover, in test [6], the AC50 is 3.71 µM (active).

The values are drawn from PubChem BioAssay (EPA / NIEHS).
